# G9a block – qHTS Assay for Inhibitors of Histone Lysine Methyltransferase G9a. Histone-lysine N-methyltransferase EHMT2 (Homo sapiens), Q96KQ7. G9a H3K9 monomethylation, AlphaScreen, 2 h. Potency, µM (doses to about 102 µM), for inactives: at the top dose activity, negative = inhibition, usual class: inhibitors. 350,000 compounds, 8.8% hits. AID 504332, 2011; note: potency is the fitted concentration of half-maximal effect; % is set by controls: 0 for no effect and ±100 for the full control effect; nearly all actives have a fitted effect of over 75% in size
#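 Quantitative HTS format: methyltransferase activity on a biotin-tagged H3K9 peptide is measured by AlphaScreen, using a rabbit anti-monomethyl-H3K9 antibody with streptavidin donor and anti-IgG acceptor beads. Final levels are 20 nM enzyme, 500 nM peptide, 20 uM SAM; 2 h RT.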
# BAZ2B inh – qHTS Assay for Inhibitors of BAZ2B | 360,000 compounds, 4.4% hits | Potency, µM (doses to about 114 µM), for the others: top-dose activity change, negative = inhibition, usual class: inhibitors | AlphaScreen BAZ2B-H3K14Ac peptide displacement; note: potency is the fitted concentration of half-maximal effect; % is set by controls: 0 for no effect and ±100 for the full control effect; nearly all actives have a fitted effect of over 60% in size
#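 BAZ2B (50 nM) with biotin-H3(5-23)K14Ac peptide (50 nM) in PBS pH 7.4, 0.01% Tween-20, preformed 30 min, then compound 30 min at room temperature; top concentration 110uM. AlphaScreen streptavidin donor/nickel chelate acceptor beads (10 ug/mL final), 20 min dark, signal read.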
# JMJD2A Tudor inh – qHTS Assay for Inhibitors of JMJD2A-Tudor Domain. Lysine-specific demethylase 4A (Homo sapiens), O75164. AlphaScreen JMJD2A-Tudor / H3K4me3 peptide binding. Potency, µM (doses to about 114 µM), inactives show top-dose activity change, negative = inhibition, usual class: inhibitors. 390,000 compounds, 4.4% hits; note: potency is the fitted concentration of half-maximal effect; % is set by controls: 0 for no effect and ±100 for the full control effect; nearly all actives have a fitted effect of over 50% in size
# Target sequence (O75164 whole entry, looked up, the tested form may be a part): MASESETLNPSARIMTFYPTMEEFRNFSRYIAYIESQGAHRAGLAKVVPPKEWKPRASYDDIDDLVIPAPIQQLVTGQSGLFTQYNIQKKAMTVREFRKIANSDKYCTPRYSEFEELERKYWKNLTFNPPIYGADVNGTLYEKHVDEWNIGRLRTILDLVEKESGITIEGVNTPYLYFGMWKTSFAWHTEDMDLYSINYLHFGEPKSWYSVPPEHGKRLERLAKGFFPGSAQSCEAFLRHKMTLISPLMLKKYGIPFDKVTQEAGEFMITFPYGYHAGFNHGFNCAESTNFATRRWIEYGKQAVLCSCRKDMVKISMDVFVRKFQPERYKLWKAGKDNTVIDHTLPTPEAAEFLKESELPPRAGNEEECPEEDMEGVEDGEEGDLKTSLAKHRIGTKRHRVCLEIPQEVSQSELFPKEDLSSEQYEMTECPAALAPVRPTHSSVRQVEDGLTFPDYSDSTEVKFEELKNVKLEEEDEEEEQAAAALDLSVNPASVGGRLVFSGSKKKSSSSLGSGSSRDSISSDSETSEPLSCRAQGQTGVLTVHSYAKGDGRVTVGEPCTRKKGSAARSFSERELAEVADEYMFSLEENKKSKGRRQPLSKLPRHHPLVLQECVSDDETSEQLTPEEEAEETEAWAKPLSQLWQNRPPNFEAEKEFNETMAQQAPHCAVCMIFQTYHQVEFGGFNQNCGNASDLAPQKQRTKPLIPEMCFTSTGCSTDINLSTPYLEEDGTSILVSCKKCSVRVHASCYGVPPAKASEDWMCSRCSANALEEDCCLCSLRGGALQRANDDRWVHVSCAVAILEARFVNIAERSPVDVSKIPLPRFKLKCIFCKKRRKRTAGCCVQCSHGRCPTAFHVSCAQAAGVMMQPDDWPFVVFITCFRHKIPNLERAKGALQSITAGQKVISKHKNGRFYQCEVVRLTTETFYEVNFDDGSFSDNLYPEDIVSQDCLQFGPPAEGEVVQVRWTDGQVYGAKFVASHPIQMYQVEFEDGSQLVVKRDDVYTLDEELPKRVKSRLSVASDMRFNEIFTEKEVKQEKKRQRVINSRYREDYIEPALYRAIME
# HP1b chromo inh – HTS for Inhibitors of HP1-beta Chromodomain Interactions with Methylated Histone Tails. AlphaScreen HP1-beta / biotin-H3K9me3 peptide binding. Chromobox protein homolog 1 (Homo sapiens), P83916. Potency, µM (series often up to 114 µM), inactives show at the highest dose activity change, negative = inhibition, usual class: inhibitors. 390,000 compounds, 0.56% hits; note: potency is the fitted concentration of half-maximal effect; nearly all actives have a fitted effect of over 70% in size
#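 Compound inhibition of the preformed complex between 50 nM HP1-beta and 50 nM biotinylated H3K9me3 peptide was read by AlphaScreen. Buffer was PBS pH 7.4 with 0.01% Tween-20. Incubations ran 30 min at room temperature, with 10 ug/mL donor/acceptor beads.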
# PI5P4K alpha inh – qHTS for Inhibitors of phosphatidylinositol 5-phosphate 4-kinase (PI5P4K). Phosphatidylinositol 5-phosphate 4-kinase type-2 alpha (Homo sapiens), P48426. PI5P4Kalpha enzyme, ADP-Glo luminescence, 60 min; hits give low values. max response, %. 330,000 compounds, 1.2% hits. AID 652105, 2013; active = max response of -50% or lower; inconclusive = between -30% and -50%; inactive = -30% or higher; note: value at the top dose of about 77 µM; % is set by controls: 0 for no effect and ±100 for the full control effect
#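 Controls without substrate or without enzyme flank wells where PI5P4Kalpha converts substrate using 5 microM ATP (final). Incubation lasts 60 minutes at room temperature; ADP formed is read by ADP-Glo luminescence.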
# L3MBTL1 block – qHTS Assay for the Inhibitors of L3MBTL1; Lethal(3)malignant brain tumor-like protein 1 (Homo sapiens), Q9Y468; AlphaScreen L3MBTL1–H3K9me1 peptide binding; Potency, µM (titrated, usually from 57.1 µM), inactives show at the highest dose activity, negative = inhibition, actives largely listed as inhibitors; 230,000 compounds, 0.66% hits; note: potency is the fitted concentration of half-maximal effect; % is set by controls: 0 for no effect and ±100 for the full control effect; nearly all actives have a fitted effect of over 60% in size
#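 AlphaScreen assay: L3MBTL1 (50 nM final) was preincubated 30 min at room temperature with biotinylated H3(1-15)K9me1 peptide (75 nM final), then 30 min with library compounds; streptavidin donor and nickel chelate acceptor beads (10 ug/mL final) added, 30 min dark.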
# * = called active by the depositor; ? = inconclusive; / = no result given; [ ] = another dose, or the depositor's remark. Rows were chosen to be rich in hits. Some 11% of all compounds tested hit in one or more screens of this group. Unless noted, calls come from the whole dose curve; as a rule, active = well fitted inhibition curve with a large enough effect; inconclusive = small, poorly fitted or top-dose-only effect; inactive = no such curve, though single readings can be large or run the other way.
SMILES,G9a block,BAZ2B inh,JMJD2A Tudor inh,HP1b chromo inh,PI5P4K alpha inh,L3MBTL1 block
Cc1ccccc1CNC(=O)C1CCCN(c2nnc(C)c3c(C)n(-c4ccccc4)nc23)C1 (centres undefined),56.2µM*,?,?,14.4%,14.2,/
CCOC(=O)Oc1c(OC)cc(C(=O)O[C@@H]2C[C@@H]3CN4CCc5c([nH]c6cc(OC)ccc56)[C@H]4C[C@@H]3[C@H](C(=O)OC)[C@H]2OC)cc1OC,8.91µM*,?,?,10.8%,3.7,-13.6%
CC(C)n1cnc2cc(NCc3nc4ccccc4n3C)ccc21,44.7µM*,?,?,9.8%,-5.0,-9.7%
COc1ccc(Cn2c(=O)n(Cc3ccco3)c(=O)c3oc4ccccc4c32)cc1,-1.0%[59 µM],-2.0%,-24.5%,2.1%,/,/
COc1ccc(C(=O)NC2CC(C)(C)NC(C)(C)C2)cc1S(=O)(=O)N1CCOCC1,/,/,/,/,5.4,/
Cc1ccc2sc(N(Cc3cccnc3)C(=O)Cc3ccccc3)nc2c1C,2.3%[59 µM],-1.4%,-2.6%,42.3%,/,/
Cc1cc(Cl)c(OCCCCNC(C)(C)C)c(Br)c1,8.91µM*,?,/,/,/,-3.6%
O=C(CSc1nc2ccccc2n1Cc1ccccc1Cl)NCc1ccccc1,4.9%[12.7 µM],-12.2%,-3.3%,25.9%,/,/
Cc1ccc(-c2cc(C(F)(F)F)n3nc(C(=O)Nc4sc5c(c4C#N)CCC(C)C5)cc3n2)cc1 (centres undefined),-4.4%[59 µM],-14.4%,-12.7%,16.3%,/,/
CC(=O)N1CCN(C(=S)c2ccc(N(C)C)cc2)CC1,7.08µM*,-22.4%,-20.3%,?,/,-2.0%
CCc1ccc(NC2CC(=O)N(CCc3ccc(OC)c(OC)c3)C2=O)cc1 (centres undefined),50.1µM*,-26.2%,?,?,-14.3,-7.6%
CCOc1ccccc1N(CC(=O)NC1CCCCC1)S(=O)(=O)c1ccccc1,25.1µM*,-0.8%,-9.0%,8.5%,5.8,/
O=C(Nc1ccc(Cl)cc1)c1nc[nH]c1C(=O)Nc1ccccc1F,/,/,/,/,3.7,/
Cc1[nH]n(C(N)=S)c(=O)c1N=Nc1cc(-c2ccc(Br)cc2)[nH]n1,-48.5%,/,?,?,?,-4.1%
COCc1cc(C)nc(N2CCN(c3ccccc3)CC2)c1C#N,0.3%[12.7 µM],18.0%,3.0%,72.9%,/,/
CC(C)(C)NC(=O)CSc1nc2scc(-c3ccccc3)c2c(=O)[nH]1,6.5%[59 µM],0.9%,-6.4%,21.8%,0.2,4.9%
O=C(c1ccccc1)c1ccc2nc(Nc3ccccc3Cl)c3nncn3c2c1,-5.1%[59 µM],0.9%,-15.7%,33.1%,/,/
O=C(N/N=C/C(Cl)=C/c1ccc([N+](=O)[O-])cc1)C(=O)Nc1cccc(C(=O)O)c1,?,56.2µM*,?,7.0%,0.0,-22.9%
CCS(=O)(=O)N1CCN(c2nc(-c3ccccc3)cs2)CC1,12.6µM*,-13.7%,-34.6%,-8.9%,/,7.4%[11.4 µM]
COc1ccc(C2C(=O)N(C3CCCCCC3)CC(=O)N2Cc2ccccc2)cc1 (centres undefined),-8.1%[59 µM],1.1%,-19.6%,42.1%,/,/
Nc1nc(N2CCN(C(=O)c3ccco3)CC2)nc2ccc(Br)cc12,50.1µM*,-36.1%,-15.0%,49.2%,-29.6,-1.6%
Cc1cccc(C(=O)OCC(=O)N2CC(C)OC(C)C2)c1C (centres undefined),23.9%,-3.0%,-13.4%,20.0%,0.7,/
COc1ccc(C2CC(c3ccccc3)Oc3cc(OC)c(OC)c(OC)c32)cc1 (centres undefined),/,/,-19.3%,23.2%,/,/
CCC1(C)Nc2ccccc2C(=O)N1O (centres undefined),50.1µM*,-10.0%,?,5.3%,1.9,1.5%
NC(=O)COc1c(-c2ccco2)oc2ccccc2c1=O,-50.4%,-5.8%,-14.0%,8.6%,-3.2,25.4%
SMILES,G9a block,BAZ2B inh,JMJD2A Tudor inh,HP1b chromo inh,PI5P4K alpha inh,L3MBTL1 block
CC(=O)N(CCN(C)C)c1nc2cc3c(cc2s1)OCCO3,/,-7.7%,-9.1%,34.6%,1.1,/
CCN1CCN(C(=O)c2cc(-c3ccc(Cl)s3)nc3ccccc23)CC1,/,-12.5%,-12.8%,34.9%,-4.0,/
CCn1c2ccccc2c2cc(NC(=O)c3cc(OC)cc(OC)c3)ccc21,15.4%,-9.8%,-21.5%,18.7%,2.4,-7.1%
O=C1CCc2cc(S(=O)(=O)Nc3ccccc3-c3ccccc3)ccc2N1,/,/,-19.7%,/,/,/
Cc1ccc(C2CC(C(F)F)n3ncc(C(=O)Nc4cnn(Cc5ccccc5C)c4)c3N2)cc1 (centres undefined),44.7µM*,7.8%,-22.6%,1.3%,-3.7,-5.0%
C#CCOCCOCCOCCNc1nc(N2CCN(C(=O)[C@H]([C@@H](C)CC)n3cc([C@@H](N)CC(C)C)nn3)CC2)nc(N2CCN(C(=O)[C@H](Cc3ccc(O)cc3)n3cc([C@@H](N)C(C)CC)nn3)CC2)n1 (some centres undefined),6.3%[12.7 µM],79.4µM*,?,12.3%,2.2,-2.9%
COc1ccc(NC(=O)C(=O)NCCc2csc3nc(-c4ccccc4C)nn23)cc1,2.1%[59 µM],3.2%,-18.6%,15.2%,/,/
CN1CCc2nc3sc(C(=O)NCc4ccccc4)c(N)c3cc2C1,11.2µM*,?,-12.7%,23.8%,-16.9,-17.4%
CC(C)N1CCN(C(=O)c2cccc(Cl)c2)CC1,25.1µM*,?,14.1µM*,?,-0.7,11.9%
Cc1cccc2cc(CN(C(=O)c3cccc(Cl)c3)c3ccccc3)c(=O)[nH]c12,-4.2%[59 µM],2.3%,-0.7%,53.3%,/,/
Cc1ccc(/C(O)=C/C(=O)C(=O)NNC(=O)C(O)(c2ccccc2)c2ccccc2)cc1,-9.8%[59 µM],50.1µM*,?,13.3%,/,-3.0%
COc1cccc(C2/C(=C(\O)c3c(C)nc4c(C)cccn34)C(=O)C(=O)N2CCCN(C)C)c1 (centres undefined),50.1µM*,-5.8%,/,/,/,1.3%
Cc1ccc(C(=O)OCc2nnc(-c3ccccc3)o2)o1,-41.5%[0.0925 µM],-2.7%,89.1µM*,-15.4%,-10.9,/
O=S(=O)(NCc1cccc(Br)c1)c1ccc(-c2cc(C(F)(F)F)on2)s1,-7.0%[59 µM],2.0%,-13.3%,34.4%,/,/
Oc1ccc(Nc2nc3ccccc3nc2Nc2ccc(O)cc2)cc1,10µM*,50.1µM*,?,?,-20.6,/
CCOC(=O)c1cnn(-c2ccc(OC)cc2)c1C1CCN(C(=O)OC(C)(C)C)CC1,-1.9%[59 µM],/,-3.7%,40.7%,/,/

# Bioassay records deposited in PubChem by National Center for Advancing Translational Sciences (NCATS).
